Among the data in PubChem BioAssay are outcome and inhibition values, retold here.

Each structure is given as a SMILES string. For some of these results: Results with a measured potency or affinity are listed apart. Calls of active or inactive are those of the source.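 Rule for the calls, unless noted: active = compound raising the membrane signal above positive-control mean plus 3 SD in both repeats, and a primary screen hit; inactive = the rest.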

Test [1] concerns TRPC4 beta (transient receptor potential cation channel C4), mouse. The test is described as follows: activators of mouse TRPC4 channel, confirmation, cell-based, Fluo4 calcium, HEK293 TRPC4beta/mu-opioid, duplicates, 10 µM (AID 2426;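 active = fluorescence ratio normalized to control raised more than 50% in primary screen plus both repeat runs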). The following applies: Fluo4 calcium fluorescence, at 10 µM; active compounds read high.
Test [2] relates to transient receptor potential cation channel C4 beta (TRPC4), mouse. In words: activators of mouse TRPC4 channel, confirmation, cell-based, second round, Fluo4, HEK293 TRPC4beta/mu-opioid, 1 µM (AID 2461;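 active = primary screen active and over 50% activation in each of two duplicate runs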). Conditions: Fluo4 calcium fluorescence, at 1 µM; active compounds read high.
Test [3] has as its system TRPC4 (transient receptor potential cation channel C4 beta), mouse. In words: positive allosteric modulators of mouse TRPC4, confirmation, cell-based, second round, Fluo-4, HEK293 TRPC4beta/mu-opioid, 1 µM (AID 2554;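 active = primary screen hit whose fluorescence ratio, in both repeats, exceeds the weak agonist control mean by 3 SD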). Conditions: DAMGO EC20, Fluo-4 calcium flux, at 1 µM; active compounds read high.
In test [4] the test system is TRPC4 beta (transient receptor potential cation channel C4), mouse. The test is described as follows: positive allosteric modulators of mouse TRPC4, confirmation, cell-based, Fluo-4, HEK293 TRPC4beta/mu-opioid (AID 2555;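 active = primary screen hit whose calcium fluorescence ratio, in both repeats, exceeds the weak agonist control mean by 3 SD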). Conditions: DAMGO EC20, Fluo-4 calcium flux, at 10 µM; active compounds read high.
For test [5], the target named is Short transient receptor potential channel 4 (Mus musculus) (UniProt Q9QUQ5). In words: inhibitors of mouse TRPC4 channel, confirmation, cell-based, Fluo4, HEK293 TRPC4beta/mu-opioid (AID 2636;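 active = calcium signal cut by more than 3 SD below the full-agonist control yet still positive, in both repeats and the earlier primary screen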). The following applies: DAMGO, Fluo4 calcium flux, at 10 µM; active compounds read high.
Chain of Short transient receptor potential channel 4 (Mus musculus) (Q9QUQ5 whole entry, looked up): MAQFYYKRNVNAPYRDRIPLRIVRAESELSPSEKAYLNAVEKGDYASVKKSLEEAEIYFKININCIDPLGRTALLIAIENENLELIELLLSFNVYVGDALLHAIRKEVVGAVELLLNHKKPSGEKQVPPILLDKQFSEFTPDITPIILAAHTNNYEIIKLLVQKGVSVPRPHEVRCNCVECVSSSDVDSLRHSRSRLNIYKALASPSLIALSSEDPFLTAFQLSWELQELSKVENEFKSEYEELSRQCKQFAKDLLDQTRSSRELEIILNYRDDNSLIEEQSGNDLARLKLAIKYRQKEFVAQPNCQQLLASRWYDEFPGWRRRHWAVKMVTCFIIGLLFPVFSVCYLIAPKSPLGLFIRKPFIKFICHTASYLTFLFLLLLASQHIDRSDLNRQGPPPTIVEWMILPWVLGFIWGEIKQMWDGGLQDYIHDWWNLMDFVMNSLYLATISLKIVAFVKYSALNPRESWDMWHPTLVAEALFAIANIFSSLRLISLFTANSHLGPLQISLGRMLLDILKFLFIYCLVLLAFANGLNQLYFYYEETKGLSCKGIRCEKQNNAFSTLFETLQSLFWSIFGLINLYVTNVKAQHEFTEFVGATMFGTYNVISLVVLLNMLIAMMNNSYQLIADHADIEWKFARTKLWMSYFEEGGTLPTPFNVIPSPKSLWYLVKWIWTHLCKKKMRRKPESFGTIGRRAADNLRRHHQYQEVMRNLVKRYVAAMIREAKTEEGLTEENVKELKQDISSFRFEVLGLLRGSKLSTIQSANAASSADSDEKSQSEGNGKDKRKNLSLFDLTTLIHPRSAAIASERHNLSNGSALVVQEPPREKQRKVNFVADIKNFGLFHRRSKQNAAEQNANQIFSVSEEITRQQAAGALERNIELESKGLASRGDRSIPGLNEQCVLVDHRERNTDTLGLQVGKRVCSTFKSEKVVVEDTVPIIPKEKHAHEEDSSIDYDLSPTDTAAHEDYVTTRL
For test [6] the target is unchanged. The test is described as follows: inhibitors of mouse TRPC4 channel, confirmation, cell-based, second round, Fluo4, HEK293 TRPC4beta/mu-opioid, 1 µM (AID 2637;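 active = calcium signal ratio cut to more than 3 SD under the fully stimulated control mean yet still positive, in both repeats and the primary screen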;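 for inhibition: percent of integrated ratio relative to wells lacking test compound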). Conditions: Fluo4 calcium flux, DAMGO, at 1 µM; active compounds read high.
For test [7] the target is unchanged. In words: mouse TRPC4 channel activators, dose response, cell-based, HEK293 TRPC4/mu-opioid, Fluo-4 calcium (AID 434937;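 active = primary screen activator hit with a dose response curve and TRPC4 channel activation at any tested dose; inactive = no activation, no dose response, or not a primary hit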).
The target is the same in test [8]. In words: TRPC4 positive allosteric modulators, dose response, cell-based, HEK293 TRPC4/mu-opioid, Fluo-4 calcium, EC20 DAMGO (AID 434941;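 active = earlier screen potentiator hit that boosts the TRPC4 ion channel at some dose, with a dose response; inactive = no potentiation, no dose response, or not a prior hit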;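 note: calcium entry triggered by an EC20 dose of DAMGO at the co-expressed mu-opioid receptor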).
Test [9] has as its target Short transient receptor potential channel 6 (Mus musculus) (UniProt Q61143). In words: inhibition of mouse TRPC6 channel, confirmation, selectivity assay for TRPC4 inhibitor project, cell-based, HEK293, membrane potential dye, duplicate (AID 434948;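 active = active in primary screen and both duplicates, each dropping signal beyond three positive-control SD with fluorescence still positive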). The following applies: HEK293 TRPC6, membrane potential dye fluorescence, at 10 µM, stimulated with maximal-effect acetylcholine; active compounds read high.

Test [10] shares this target. In words: activation of mouse TRPC6 channel, confirmation, selectivity assay for TRPC4 activator project, cell-based, HEK293, membrane potential dye, duplicate (AID 434950;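 active = membrane potential signal rise above negative control mean plus 3 SD in both duplicates, also active in the earlier TRPC4 screen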). The following applies: HEK293 TRPC6, membrane potential fluorescence, at 10 µM; active compounds read high.
The target is the same in test [11]. In words: TRPC6 potentiation by TRPC4 potentiator hits, confirmation, selectivity assay for TRPC4 potentiator project, HEK293 cells, membrane potential dye, duplicate (AID 434952). Conditions: HEK293 TRPC6, membrane potential dye fluorescence, at 10 µM, maximal acetylcholine added after compound; active compounds read high.
The target of test [12] is Short transient receptor potential channel 4 (Mus musculus) (UniProt Q9QUQ5). The test is described as follows: calcium flux activators in TRPC4/5HT1a cells, counter-screen for TRPC4 activator project, cell-based, second counter screen, HEK293 TRPC4/5HT1a, Fluo-4 (AID 434977;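 active = calcium signal rise above buffer-control mean plus 5 SD in both duplicates, and also a hit in the primary screen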). Conditions: Fluo-4 calcium flux, at 10 µM; active compounds read high.
Test [13] is described as follows: calcium flux inhibitors in TRPC4/5HT1a cells, confirmation, counter-screen for TRPC4 inhibitor project, cell-based, second counter screen, HEK293 TRPC4/5HT1a, Fluo-4 (AID 434978;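 active = primary screen active whose calcium signal fell more than 3 SD beyond the full-serotonin control mean in both duplicate plates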;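 for outcome: serotonin given first at submaximal then at maximal dose after compound preincubation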). The following applies: Fluo-4 calcium flux, at 10 µM, serotonin added to trigger calcium flux; active compounds read high.
Test [14] deals with TRPC4 (mouse), co-expressed with 5HT1a in HEK293. The test is described as follows: calcium flux potentiators in TRPC4/5HT1a cells, confirmation, counter-screen for TRPC4 potentiator project, cell-based, second counter screen, HEK293 TRPC4/5HT1a, Fluo-4 (AID 434979;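 active = signal rise over 3 SD above mean of control wells given weak agonist, in both repeats and first screen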). Conditions: Fluo-4 calcium flux, at 10 µM, serotonin added at its EC20 dose; active compounds read high.
Test [15] is described as follows: calcium flux activation in mu-opioid HEK293 cells, confirmation, counter-screen for TRPC4 activator project, cell-based, HEK293 mu-opioid receptor line (AID 449723;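 active = hit in primary screen, with calcium signal over 5 SD above buffer well mean in both duplicates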;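 note: counter screen cells carry the mu-opioid receptor alone and lack TRPC4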). The following applies: Fluo-4 calcium fluorescence, at 10 µM; active compounds read high.
A short description of test [16]: calcium flux enhancement in mu-opioid HEK293 cells, confirmation, counter-screen for TRPC4 allosteric potentiator project, cell-based, HEK293 mu-opioid receptor line (AID 449724;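 active = calcium signal rise more than 3 SD above the low-dose agonist control mean, in both duplicate plates and the primary screen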;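 note: HEK293 cells carrying mu-opioid receptor only with no TRPC4 channel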). Conditions: Fluo-4 calcium flux, at 10 µM, compound added before EC20 DAMGO stimulus; active compounds read high.

Chain of Short transient receptor potential channel 6 (Mus musculus) (Q61143 whole entry, looked up): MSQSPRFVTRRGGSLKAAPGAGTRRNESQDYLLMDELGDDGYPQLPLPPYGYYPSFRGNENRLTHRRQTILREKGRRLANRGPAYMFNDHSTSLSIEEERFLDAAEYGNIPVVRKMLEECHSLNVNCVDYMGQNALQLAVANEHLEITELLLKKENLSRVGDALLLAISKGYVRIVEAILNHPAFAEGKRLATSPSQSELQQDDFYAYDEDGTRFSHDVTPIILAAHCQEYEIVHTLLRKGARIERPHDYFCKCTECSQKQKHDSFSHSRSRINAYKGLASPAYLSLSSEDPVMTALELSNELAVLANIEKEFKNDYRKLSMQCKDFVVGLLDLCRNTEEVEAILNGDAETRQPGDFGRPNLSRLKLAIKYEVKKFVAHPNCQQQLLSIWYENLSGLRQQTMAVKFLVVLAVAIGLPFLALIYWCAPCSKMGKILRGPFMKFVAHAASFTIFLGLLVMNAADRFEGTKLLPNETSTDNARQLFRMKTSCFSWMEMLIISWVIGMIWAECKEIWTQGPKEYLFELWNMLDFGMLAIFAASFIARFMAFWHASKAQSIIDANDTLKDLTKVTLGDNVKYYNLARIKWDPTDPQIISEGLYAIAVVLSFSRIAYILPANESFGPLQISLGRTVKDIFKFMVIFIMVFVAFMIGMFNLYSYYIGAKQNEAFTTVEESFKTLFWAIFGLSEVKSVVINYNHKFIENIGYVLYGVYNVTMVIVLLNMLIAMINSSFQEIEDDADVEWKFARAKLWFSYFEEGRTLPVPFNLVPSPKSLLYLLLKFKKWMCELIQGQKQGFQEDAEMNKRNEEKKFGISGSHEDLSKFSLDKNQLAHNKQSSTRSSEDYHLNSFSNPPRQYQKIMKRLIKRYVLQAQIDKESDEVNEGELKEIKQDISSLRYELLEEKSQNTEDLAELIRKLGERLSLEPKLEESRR

`CC(NC(=O)c1ccco1)C(c1cccs1)N1CCN(c2ccccc2)CC1` (stereo unspecified): the outcome in [1], in [2], in test [3], in [4], in test [7] and in test [8] was inactive. Also, the call in test [9], in test [10], in test [11], in [12], in [13] and in test [14] was inactive. The outcome in test [15] and in test [16] was inactive. Besides, the inhibition is 98% (active) in test [5] and 51% (active) in test [6].
In the case of `COc1ccccc1C(=O)Nc1ccc2c(c1)CCCN2C(=O)c1cccs1`, the result in test [1], in test [2], in test [3], in [4], in [5] and in test [6] was inactive. Further, the result in test [7], in test [8], in test [9], in [10], in test [11] and in test [12] was inactive. The outcome in test [13], in [14], in test [15] and in [16] was inactive.
As to `CCOC(=O)C1CCN(CC(O)COc2ccc(C(C)(C)C)cc2)CC1` (stereo unspecified), the outcome in test [1], in test [2], in [3], in test [4], in test [5] and in test [6] was inactive. The outcome in test [7], in test [8], in [9], in [10], in [11] and in test [12] was inactive. Also, the outcome in test [14], in [15] and in [16] was inactive. For the same compound, the inhibition in [13] is 41.5% (active).
As for `CCC1C=C(c2ccccc2)C=CN=C1N(CC)CC` (stereo unspecified), the result in test [1], in test [2], in test [3], in [4], in test [6] and in test [7] was inactive. In addition, the outcome in [8], in [9], in test [10], in [11], in [12] and in test [14] was inactive. Besides, the result in test [15] and in test [16] was inactive. The inhibition was 93% (active) in test [5] and 26.5% (active) in [13].
For the compound `CCCCn1c(NCCO)nc2ccccc21`, the result in [1], in test [2], in [3], in test [4], in test [7] and in test [8] was inactive. Also, the result in test [9], in [10], in test [11], in test [12], in test [14] and in test [15] was inactive. In test [16], the result was inactive. For the same compound, the results for the inhibition in test [5], in test [6] and in [13] were 92% (active), 66% (active) and 29.5% (active), respectively.
Turning to `COC(=O)c1ccc(Nc2cc(C)nc3ccccc23)cc1`, the outcome in [1], in test [2], in test [3], in [4], in [6] and in test [7] was inactive. In addition, the outcome in test [8], in test [10], in test [11], in test [12], in test [14] and in test [15] was inactive. In addition, in [16], the outcome was inactive. Also, the inhibition in [5] was 98% (active); in test [9], 50% (active); in test [13], 19.9% (active).
Turning to `Nc1c2c(nc3ccccc13)N(c1ccccc1)CC2`, the result in [1], in [2], in test [3], in [4], in test [6] and in [7] was inactive. Also, the result in test [8], in [10], in [11], in [12], in [14] and in test [15] was inactive. In addition, in test [16], the result was inactive. The inhibition in test [5] was 77% (active); in [9] it was 26% (active); in test [13], 31.2% (active).
With `O=C(CSc1nnc(-c2ccc(Cl)cc2Cl)n1C1CCCCC1)NC1CCS(=O)(=O)C1` (stereo unspecified), the outcome in test [1], in [2], in [3], in [4], in test [6] and in test [7] was inactive. Besides, the result in test [8], in [9], in [10], in test [11], in test [12] and in test [13] was inactive. Moreover, the outcome in test [14], in test [15] and in test [16] was inactive. Moreover, the inhibition in [5] was 82% (active).
On to `COc1ccc(C2CC(c3ccccc3)Nc3nc(NC(=O)c4cccs4)nn32)cc1` (stereo unspecified), for which the result in test [1], in test [2], in [3], in [4], in test [6] and in test [7] was inactive. Moreover, the result in [8], in [9], in [10], in [11], in test [12] and in [13] was inactive. In addition, the result in test [14], in test [15] and in test [16] was inactive. Moreover, the inhibition in [5] was 95% (active).
In the case of `CC1CCN(C(C)C(=O)Nc2ccccc2-c2ccccc2)CC1` (stereo unspecified), the result in test [1], in [2], in test [3], in test [4], in test [7] and in [8] was inactive. For the same compound, the call in [9], in test [10], in [11], in test [12], in [14] and in [15] was inactive. In addition, the outcome in test [16] was inactive. In addition, the inhibition in test [5] is 82% (active); in test [6] it was 36% (active); in test [13] it was 33.1% (active).
Consider `N=c1sccn1CC(=O)Nc1ccccc1Oc1ccccc1`, for which the outcome in [1], in test [2], in test [3], in [4], in test [7] and in test [8] was inactive. The compound was classed as inactive in [10], in test [11], in [12], in test [14], in test [15] and in test [16]. The inhibition in test [5] was 92% (active); in test [6], 48% (active); in test [9], 48% (active); in test [13], 34.6% (active).
`CN1CCN(c2ccc(NC(=O)c3ccc(-c4ccc(Cl)cc4)o3)cc2)CC1`: the outcome in [1], in test [2], in test [3], in [4], in [7] and in test [8] was inactive. In addition, the compound was classed as inactive in [9], in test [10], in test [11], in test [12], in test [13] and in [14]. Besides, the outcome in test [15] and in test [16] was inactive. For the same compound, the inhibition in [5] is 85% (active); in [6], 58% (active).
`O=C(Nc1ccccc1)N1CCN2C(=O)c3ccccc3C12c1ccccc1` (stereo unspecified): the result in test [1], in test [2], in test [3], in test [4], in test [7] and in test [8] was inactive. Also, the compound was classed as inactive in test [9], in [10], in test [11], in test [12], in test [13] and in test [14]. Moreover, the result in test [15] and in test [16] was inactive. The values for the inhibition in [5] and in [6] were 85% (active) and 62% (active), respectively.
Take `Nc1c2c(nc3c1CCCC3)CCCC2` (tested in a mixture with another compound): the result in test [1], in [2], in [3], in [4], in test [7] and in test [8] was inactive. The compound was classed as inactive in test [9], in test [10], in test [11], in test [12], in [14] and in test [15]. Also, the result in test [16] was inactive. Besides, the inhibition in test [5] was 94% (active); in test [6], 60% (active); in [13], 18.3% (active).
As to `COc1cc(C(=O)N(CCc2ccccc2)C2=CC3CCC(C2)N3C)cc(OC)c1OC` (stereo unspecified), the result in [1], in [2], in test [3], in [4], in test [5] and in test [7] was inactive. Besides, the result in test [8], in test [9], in [10], in test [11], in test [12] and in test [13] was inactive. Moreover, the outcome in test [14], in [15] and in test [16] was inactive. Besides, the inhibition in test [6] is 54% (active).
Take `Cc1cc(OCc2cc(C(=O)NCC3(C)COC3)no2)cc(C)c1Cl`: the outcome in test [1], in [2], in test [3], in [4], in [6] and in [7] was inactive. The outcome in [8], in [9], in [10], in test [11], in test [12] and in test [14] was inactive. Further, the outcome in [15] and in [16] was inactive. Besides, the figures for the inhibition in test [5] and in test [13] were 66% (active) and 40.6% (active), respectively.
